Screening data: PubChem BioAssay, National Center for Advancing Translational Sciences (NCATS)
IMPase Li inh: IMPase inhibition in cells with lithium potentiation. Potency, µM (highest dose often 59.4 µM), for inactives: top-dose activity, negative = IMPase inhibition, actives largely listed as inhibitors. AID 1457. CHO-M1 cells, IP1 TR-FRET (IP-One), carbachol + lithium. actives 0.35% (n = 210,000);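 note: IP1 builds up when IMPase is blocked and the TR-FRET signal falls; potency is the fitted concentration of half-maximal effect; plate controls were basal vehicle for no effect and high inhibitor control for full effect; nearly all actives have a fitted effect of over 50% in size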
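IP1 accumulation measured by competitive TR-FRET in lysed CHO-M1 cells after 30 min compound exposure at 37C, with a small lithium addition to potentiate weak responses. Hill-equation AC50 from ratio and donor-channel data.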
ALDH1A1 inh: inhibitors of human aldehyde dehydrogenase 1A1 | Potency, µM (doses to about 75.3 µM), for the others: top-dose activity, negative = inhibition, most hits filed as inhibitors | Purified ALDH1A1, NADH fluorescence, propionaldehyde substrate | actives 7.3% (n = 220,000) | AID 1030; active = well fitted inhibition curve with a large enough effect, not every such curve was filed as active; inconclusive = small, poorly fitted or top-dose-only effect, or another doubt; inactive = no such curve, though single readings can be large or run the other way;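 note: potency is the fitted concentration of half-maximal effect; plate controls were no enzyme wells and a reference inhibitor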
Target sequence (P00352 whole entry, looked up): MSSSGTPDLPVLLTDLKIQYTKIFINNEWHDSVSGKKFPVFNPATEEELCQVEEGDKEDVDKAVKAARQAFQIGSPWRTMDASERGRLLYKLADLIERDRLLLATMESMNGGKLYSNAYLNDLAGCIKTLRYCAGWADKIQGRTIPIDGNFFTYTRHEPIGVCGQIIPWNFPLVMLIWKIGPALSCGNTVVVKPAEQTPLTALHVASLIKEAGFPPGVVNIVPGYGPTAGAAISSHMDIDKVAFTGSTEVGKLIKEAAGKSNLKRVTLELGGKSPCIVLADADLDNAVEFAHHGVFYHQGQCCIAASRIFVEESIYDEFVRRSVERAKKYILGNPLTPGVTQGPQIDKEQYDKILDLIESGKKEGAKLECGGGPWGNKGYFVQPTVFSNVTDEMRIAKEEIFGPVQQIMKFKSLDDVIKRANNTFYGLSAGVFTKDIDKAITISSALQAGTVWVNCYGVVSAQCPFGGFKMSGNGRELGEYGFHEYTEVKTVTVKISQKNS
IMPase cell inh: cell-permeable inhibitors of inositol monophosphatase (IMPase); CHO-M1 cells, IP1 accumulation, HTRF TR-FRET ratio; inhibition (IP1 accumulation), % at 46.1 µM; 120,000 tested, under 10 active; active = well fitted curve in the direction sought with a large enough effect in the signal ratio, not every such curve was filed as active; inconclusive = small, poorly fitted or top-dose-only effect, or a change in a side signal; inactive = no such curve, though single readings can be large or run the other way; the % refers to the signal ratio;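 note: cells stimulated with carbachol in lithium chloride buffer; plate controls were DMSO basal wells for no effect and reference inhibitor wells for full effect; higher means more IMPase inhibition seen as more IP1 and lower FRET ratio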
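The IP-One HTRF competitive assay in carbachol-stimulated CHO-M1 cells quantifies cellular IP1. Compounds spanned up to 46 uM final, and activity is expressed as AC50 from concentration-response fits of the ratio and donor data.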
HttQ103 aggreg: mutant huntingtin aggregation inhibition. Potency, µM (series often up to 46.1 µM), without a hit: at the highest dose activity change, negative = inhibition, actives largely listed as inhibitors. actives 1.1% (n = 220,000). PC12 HttQ103-GFP aggregates, Acumen cytometry, 40 h. AID 1688; note: potency is the fitted concentration of half-maximal effect; % is set by controls: 0 for no effect and ±100 for the full control effect; nearly all actives have a fitted effect of over 60% in size
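Steps: seed 1500 PC12 HTTQ103-GFP cells/well; add tebufenozide, 100 nM final; add compound titration; add ATPLite reagent; quantify GFP aggregates by laser scanning cytometry.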
HTT cytoprotect: Huntington cell model cytoprotection by ATP luminescence. actives 0.14% (n = 230,000). AID 1471. Potency, µM (series often up to 56.4 µM), without a hit: cytoprotection (ATP increase), actives largely listed as activators. PC12 HTT-Q103 induced, cytoprotection, ATP luminescence, 40 h; note: potency is the fitted concentration of half-maximal effect; % of control where 0% means no effect; nearly all actives have a fitted effect of over 45% in size
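ATP quantification (ATPlite) reports survival of PC12 cells in which tebufenozide, 100 nM final, switches on Htt exon 1 with 103 glutamines linked to GFP; compounds are titrated.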
HPGD inh: HPGD (human) dehydrogenase inhibition | Potency, µM, for the others: at the highest dose activity change, negative = inhibition, actives largely listed as inhibitors | AID 894 | P15428 | purified HPGD, NADH fluorescence kinetic, PGE2 substrate | actives 4.3% (n = 150,000); active = well fitted inhibition curve with a large enough effect, not every such curve was filed as active; inconclusive = small, poorly fitted or top-dose-only effect, or another doubt; inactive = no such curve, though single readings can be large or run the other way; note: potency is the fitted concentration of half-maximal effect; % is set by controls: 0 for no effect and ±100 for the full control effect
Target sequence (P15428 whole entry, looked up): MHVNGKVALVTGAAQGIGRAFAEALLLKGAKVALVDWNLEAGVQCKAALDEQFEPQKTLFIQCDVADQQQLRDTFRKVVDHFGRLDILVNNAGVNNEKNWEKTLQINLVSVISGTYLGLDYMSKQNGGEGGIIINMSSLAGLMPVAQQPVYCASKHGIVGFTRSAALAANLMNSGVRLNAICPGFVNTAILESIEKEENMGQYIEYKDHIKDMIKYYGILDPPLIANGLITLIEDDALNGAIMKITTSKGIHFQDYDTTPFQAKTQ
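NADH formation kinetics: reaction with 30 uM PGE2 and 1 mM NAD+ (final), 20 nM enzyme, Tris-HCl pH 8 with Tween 20, after 15 min compound preincubation at room temperature. Fluorescence change, last versus first of five reads.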
* marks the source's active call; other numbers are inactive results; [ ] = another dose, or the depositor's remark. Rows were chosen to be rich in hits. Some 9.4% of all compounds tested hit in one or more screens of this group. Unless noted, calls come from the whole dose curve; as a rule, active = well fitted curve in the direction sought with a large enough effect; inconclusive = small, poorly fitted or top-dose-only effect, or another doubt; inactive = no such curve, though single readings can be large; an effect the other way counts as inactive or inconclusive.

For COc1ccc(C(=O)OCC(=O)Nc2cc(S(=O)(=O)N3CCOCC3)ccc2N2CCCC2)cc1 the results were IMPase Li inh 3%, ALDH1A1 inh -7%, HttQ103 aggreg -1% and HTT cytoprotect 6%.
For Cc1ccccc1N1C(=O)c2cc(N)ccc2N/C1=C\F the results were HttQ103 aggreg 10% and HTT cytoprotect 17%.
Screening C[C@@H]1C[C@](C)(C(=O)c2ccc3c(c2)OCO3)C=C1c1ccc2c(c1)OCO2 returned IMPase Li inh -4%, ALDH1A1 inh -10%, HTT cytoprotect -11% and HPGD inh 3%.
For Oc1ccc(-c2n[nH]c(=S)n2-c2ccc3c(c2)OCCO3)c(O)c1 the results were IMPase Li inh -7%, ALDH1A1 inh inconclusive, HttQ103 aggreg 4% and HPGD inh 14µM*.
`COc1cccc(-n2nc(-c3ccnn3-c3ccc(C)cc3)c(=O)n(C)c2=O)c1` gave IMPase Li inh 34%[38.3 µM], ALDH1A1 inh 40µM*, IMPase cell inh 5, HttQ103 aggreg -10%, HTT cytoprotect -16% and HPGD inh -24%.
For O=C(O)c1ccccc1C(=O)NCc1ccc(F)cc1 the results were IMPase Li inh 1%[38.3 µM], ALDH1A1 inh 10%, IMPase cell inh -4, HttQ103 aggreg 0%, HTT cytoprotect -2%[0.074 µM] and HPGD inh -8%.
`CC(=O)Nc1ccc(NC(=O)C/C(C)=N/NC(N)=S)cc1` gave IMPase Li inh -10%, ALDH1A1 inh 22µM*, HttQ103 aggreg 21% and HTT cytoprotect 1%.
CCOC(=O)c1c(NC(=O)CSc2nc3ccccc3o2)sc(C)c1C was read as IMPase Li inh 13%[38.3 µM], ALDH1A1 inh -11%, IMPase cell inh -2, HttQ103 aggreg -15%, HTT cytoprotect -51% and HPGD inh -13%.
COc1ccc(C(=O)Cc2ccc3c(c2)OCO3)c(O)c1 was read as IMPase Li inh inconclusive, ALDH1A1 inh -1%, HttQ103 aggreg -9%, HTT cytoprotect -17%[10 µM] and HPGD inh inconclusive.
Screening CC1(C)C(=O)C2(CCCC2)C(=O)OC1c1ccco1 (stereo not drawn) returned IMPase Li inh 21%[38.3 µM], ALDH1A1 inh 22µM*, IMPase cell inh 0, HttQ103 aggreg -3%, HTT cytoprotect 7%[0.074 µM] and HPGD inh -12%.
For Cc1noc(C)c1COC(=O)Cc1ccc(Cl)c(Cl)c1 the results were IMPase Li inh 7%[38.3 µM], ALDH1A1 inh 8%, IMPase cell inh 9, HttQ103 aggreg 0.79µM*, HTT cytoprotect -16%[0.074 µM] and HPGD inh -5%.
Screening O=C(N/N=C/c1coc2ccccc2c1=O)c1ccccc1 returned IMPase Li inh -1%, ALDH1A1 inh 4µM*, HttQ103 aggreg -3% and HTT cytoprotect -16%.
Screening CC(C)c1ccc(NC(=S)Nc2ccc3[nH]c(=O)[nH]c3c2)cc1 returned ALDH1A1 inh 40µM*, HttQ103 aggreg 25%[9.22 µM] and HTT cytoprotect -1%[10 µM].
`CCNc1ncc2nc(-c3cc(F)cc(F)c3)c(=O)n(Cc3ccc(F)cc3)c2n1` gave IMPase Li inh -15%, ALDH1A1 inh -14% and HTT cytoprotect inconclusive.
For COc1cc(C=O)ccc1OCCCOc1ccccc1[N+](=O)[O-] the results were IMPase Li inh 4%, ALDH1A1 inh -15%, HttQ103 aggreg inconclusive and HPGD inh 20µM*.
`O=C(Nc1ccccc1)N1CC[C@@]2(CCCN(C(=O)c3ccco3)C2)C1` gave IMPase Li inh -5%, ALDH1A1 inh inconclusive, HTT cytoprotect 15% and HPGD inh -6%.
CC1(C)Cc2c(sc3[nH]c(=S)[nH]c(=O)c23)CO1 was read as IMPase Li inh 1%, ALDH1A1 inh 7.9µM*, HttQ103 aggreg -16%[9.22 µM] and HTT cytoprotect 8%[10 µM].
For CCOC(=O)CSc1nc(-c2ccc(C)cc2C)cc(-c2ccccc2)c1C#N the results were IMPase cell inh -9.
COc1ccc(/C=C2\CN(Cc3ccccc3)C/C(=C\c3ccc(OC)cc3OC)C2=O)c(OC)c1 was read as IMPase Li inh 11%[38.3 µM], ALDH1A1 inh 18µM*, IMPase cell inh -6, HttQ103 aggreg -16%, HTT cytoprotect -68% and HPGD inh -14%.
For Cc1c(C)c2c(c(C)c1O)CCC(C)(COc1ccc(Cc3sc(=O)[nH]c3O)cc1)O2 (stereo not drawn) the results were IMPase Li inh 14%, ALDH1A1 inh 8%, HTT cytoprotect 25% and HPGD inh -8%.
CCCNC(=O)c1cccc(Cn2nc(C)c(Br)c2C)c1 was read as IMPase Li inh 21%[38.3 µM], ALDH1A1 inh 1%, IMPase cell inh 2, HttQ103 aggreg -23%, HTT cytoprotect -10% and HPGD inh -9%.
CSc1ncccc1C(=O)Nc1ccc(S(=O)(=O)NC2=NCCCCC2)cc1 was read as IMPase Li inh 6%, ALDH1A1 inh 8.9µM*, HttQ103 aggreg 23% and HTT cytoprotect -9%.
`CCN1CCN(Cc2nc3c(c(=O)n(C)c(=O)n3C)n2CCCc2ccccc2)CC1` gave IMPase Li inh 1%[38.3 µM], ALDH1A1 inh 13µM*, IMPase cell inh -15, HttQ103 aggreg 1%, HTT cytoprotect -11% and HPGD inh -14%.
Screening CC1CCN(c2cc(C#N)c(C#N)cc2[N+](=O)[O-])CC1 returned IMPase Li inh -9%[38.3 µM], ALDH1A1 inh 6%, IMPase cell inh -4, HttQ103 aggreg 20%, HTT cytoprotect -32% and HPGD inh -7%.
CN(C)c1ccc(C=Nc2ccccc2)cc1 was read as IMPase Li inh -6%[38.3 µM], ALDH1A1 inh 0.89µM*, IMPase cell inh 6, HttQ103 aggreg 7%, HTT cytoprotect -2% and HPGD inh -16%.
Cc1sc(NC(=O)c2ccc(=O)n(C)n2)nc1-c1ccccc1 was read as IMPase Li inh -12%, ALDH1A1 inh 28µM*, HttQ103 aggreg inconclusive and HTT cytoprotect -71%.
`COC(=O)C1=C(C)NC(=O)NC1c1ccc(-c2ccccc2Cl)o1` (stereo not drawn) gave IMPase Li inh -3%, ALDH1A1 inh 10µM*, HttQ103 aggreg -20% and HTT cytoprotect -14%.
COc1ccc(-c2cc(-n3c(C(F)(F)F)nc4ccccc43)n(CCC#N)n2)cc1 was read as IMPase Li inh 19%[38.3 µM], ALDH1A1 inh inconclusive, IMPase cell inh 8, HttQ103 aggreg 2.8µM*, HTT cytoprotect -16% and HPGD inh inconclusive.
